Source: PubChem BioAssay
Calls of active or inactive are those of the source. Unless noted, no rule for the calls is given here.

Key:
[1] = compound effects on lung adenocarcinoma cell viability – A549, calcein-AM fluorescence, 48 h, basal, profiling panel (AID 1162); conditions: higher = more signal; also: test concentration not given here
[2] = compound effects on differentiated 3T3-L1 adipocyte viability – cell-based, 3T3-L1 adipocytes, calcein-AM fluorescence, 48 h, basal, profiling panel (AID 1163); conditions: 3T3-L1 adipocytes viability, higher = more signal; also: test concentration not given here
[3] = compound effects on hepatocellular carcinoma cell viability – HepG2, calcein-AM fluorescence, 48 h, basal, profiling panel (AID 1164); conditions: higher = more signal; also: test concentration not given here
[4] = compound effects on multiple myeloma cell viability – MM1S, calcein-AM fluorescence, 48 h, basal, profiling panel (AID 1165); conditions: higher = more signal; also: test concentration not given here
[5] = calcein-AM signal in unstimulated myeloma cells – cell-based, calcein-AM fluorescence, 48 h, PK04 Diversity Set, profiling panel (AID 1166); conditions: RPMI8226 myeloma viability, higher = more signal;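 also: cells grown under basal conditions without added stimulus; test concentration not given here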
[6] = JC-1 mitochondrial signal, unstimulated HepG2 cells – cell-based, JC-1 fluorescence, 24 h, 100 nL compound, profiling panel (AID 1167); conditions: HepG2 mitochondrial potential, higher = more signal; also: test concentration not given here
[7] = JC-1 mitochondrial signal, unstimulated adipocytes – cell-based, JC-1 fluorescence, 3T3-L1 adipocytes, 24 h, 100 nL compound, profiling panel (AID 1168); conditions: JC-1 mitochondrial fluorescence, higher = more signal, called active from +8 up or from −8 down; also: test concentration not given here
[8] = JC-1 mitochondrial signal, unstimulated myeloma cells – cell-based, JC-1 fluorescence, RPMI8226, 24 h, 100 nL compound, profiling panel (AID 1169); conditions: JC-1 mitochondrial potential fluorescence, higher = more signal; also: test concentration not given here
[9] = JC-1 mitochondrial signal, unstimulated MM1S myeloma – cell-based, JC-1 fluorescence, 24 h, 100 nL compound, profiling panel (AID 1170); conditions: MM1S mitochondrial potential, higher = more signal; also: test concentration not given here
[10] = resazurin metabolic signal in A549 cells – cell-based, resazurin fluorescence, 24 h, PK04 Diversity Set, profiling panel (AID 1171); conditions: A549 viability, higher = more signal, called active from +8 up or from −8 down; also: test concentration not given here
[11] = resazurin metabolic signal in HepG2 cells – cell-based, resazurin fluorescence, 24 h, PK04 Diversity Set, profiling panel (AID 1172); conditions: HepG2 viability, higher = more signal; also: test concentration not given here
[12] = budding yeast growth changes without added modifier – OD600, strain BY4716, 24 h, basal condition, primary screen (AID 1173); conditions: S. cerevisiae BY4716 growth, OD600, 24 h; higher = more signal, called active from +8 up or from −8 down
[13] = viability profiling in MM1S myeloma cells – cell-based, resazurin fluorescence, basal, 24 h, PK04 Diversity Set, profiling panel (AID 1174); conditions: higher = more signal, called active from +8 up or from −8 down; also: test concentration not given here
[14] = molecular target: Dihydroorotate dehydrogenase (quinone), mitochondrial (Plasmodium falciparum (isolate 3D7)) (UniProt Q08210); assay: inhibition of P. falciparum DHODH – biochemical, C-terminal His tag, absorbance 600 nm, primary screen (AID 1175); conditions: PfDHODH enzyme, DCIP absorbance 600 nm; higher = more signal, called active from +8 up or from −8 down;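 also: recombinant parasite enzyme with a five histidine tag at its C terminus; test concentration not given here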
[15] = inhibition of PAO1 biofilm formation – strain PAO1, LB-PBS medium, absorbance 600 nm, primary screen (AID 1176); also: test concentration not given here; conditions: P. aeruginosa PAO1 growth/biofilm, A600, 12 h; higher = more signal
[16] = growth modulation of vineyard yeast isolate – strain RM11-1a, OD600, basal, 24 h, primary screen (AID 1177);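 also: cultures grown under basal conditions with no added stressor; test concentration not given here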; conditions: S. cerevisiae RM11-1a growth, OD600, 24 h; higher = more signal, called active from +8 up or from −8 down
[17] = growth of efflux-deficient E. coli DRC39 – strain DRC39, OD650, 24 h, E. coli filamentation inducers, primary screen (AID 1178);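 also: growth measured as culture turbidity by optical density at 650 nm; test concentration not given here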; conditions: E. coli DRC39 acrAB, higher = more signal, called active from +8 up or from −8 down
[18] = growth of efflux-deficient E. coli DRC39 – strain DRC39, OD650, 48 h, E. coli filamentation inducers, primary screen (AID 1179);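 also: screen aims at cell division blockers that make cells filament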; conditions: E. coli DRC39 delta-acrAB growth, higher = more signal, called active from +8 up or from −8 down
[19] = viability profiling in RPMI8226 myeloma cells – cell-based, resazurin fluorescence, basal, 24 h, PK04 Diversity Set, profiling panel (AID 1180); conditions: higher = more signal;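 also: RPMI8826 multiple myeloma cell line at 5000 cells per well; test concentration not given here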
[20] = molecular target: E3 ubiquitin-protein ligase XIAP (Homo sapiens) (UniProt P98170); assay: small molecules binding XIAP protein – biophysical, small-molecule microarray, fluorescence 635 nm, primary screen (AID 1181); conditions: higher = more signal;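 also: score merges 667 nm emission and signal to noise over triplicate slides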
Chain of E3 ubiquitin-protein ligase XIAP (Homo sapiens) (P98170 whole entry, looked up): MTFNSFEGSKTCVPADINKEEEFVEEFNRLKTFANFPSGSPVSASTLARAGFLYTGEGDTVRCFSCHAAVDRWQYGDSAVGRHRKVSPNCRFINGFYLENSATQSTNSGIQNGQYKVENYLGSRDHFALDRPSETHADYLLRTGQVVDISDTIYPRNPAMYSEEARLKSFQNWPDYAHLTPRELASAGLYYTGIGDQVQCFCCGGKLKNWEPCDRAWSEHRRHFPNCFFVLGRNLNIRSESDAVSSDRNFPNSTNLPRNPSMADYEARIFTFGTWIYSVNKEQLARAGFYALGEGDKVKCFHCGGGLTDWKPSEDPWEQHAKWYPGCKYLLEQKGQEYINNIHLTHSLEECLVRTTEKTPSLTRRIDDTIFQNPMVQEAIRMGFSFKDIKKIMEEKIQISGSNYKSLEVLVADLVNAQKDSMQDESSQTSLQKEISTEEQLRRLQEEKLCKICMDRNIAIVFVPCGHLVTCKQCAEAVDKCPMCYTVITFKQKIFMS

Chain of Dihydroorotate dehydrogenase (quinone), mitochondrial (Plasmodium falciparum (isolate 3D7)) (Q08210 whole entry, looked up): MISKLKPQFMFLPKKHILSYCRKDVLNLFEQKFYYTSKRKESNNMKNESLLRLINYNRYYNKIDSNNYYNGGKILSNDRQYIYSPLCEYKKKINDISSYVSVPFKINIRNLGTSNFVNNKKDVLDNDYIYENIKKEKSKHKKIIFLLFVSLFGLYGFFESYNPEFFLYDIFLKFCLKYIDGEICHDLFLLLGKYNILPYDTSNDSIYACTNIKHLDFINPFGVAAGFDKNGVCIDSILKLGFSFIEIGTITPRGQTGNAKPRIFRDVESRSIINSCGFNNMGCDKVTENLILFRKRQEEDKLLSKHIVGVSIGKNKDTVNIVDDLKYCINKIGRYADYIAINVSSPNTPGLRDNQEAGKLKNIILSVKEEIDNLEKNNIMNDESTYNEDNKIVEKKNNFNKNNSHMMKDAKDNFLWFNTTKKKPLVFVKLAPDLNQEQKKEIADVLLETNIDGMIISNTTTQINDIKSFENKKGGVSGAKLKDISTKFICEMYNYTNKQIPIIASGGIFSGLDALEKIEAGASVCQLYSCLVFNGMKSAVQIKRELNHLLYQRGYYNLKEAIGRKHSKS

Compound | z-score [1] | z-score [2] | z-score [3] | z-score [4] | z-score [5] | z-score [6] | z-score [7] | z-score [8] | z-score [9] | z-score [10] | z-score [11] | z-score [12] | z-score [13] | composite z-score [14] | z-score [15] | z-score [16] | z-score [17] | z-score [18] | z-score [19] | composite z-score [20]
CCCC=C(CCC)[C@@H](NC(=O)c1ccc(C(=O)OC)cc1)c1ccc(C(=O)OC)cc1 | -1.48 | -0.454 | -1.54 | -1 | -1.59 | -0.261 | -1.28 (inactive) | -0.342 | -1.15 | 0.69 (inactive) | -0.179 | 1.24 (inactive) | -0.64 (inactive) | 0.138 (inactive) | 1.1 (inactive) | 1.55 (inactive) | -1.1 (inactive) | -0.486 (inactive) | -0.358 | 0.0627
C=C(CCCC)C(=O)CC[C@H](OC(=O)c1ccccc1-c1ccccc1C(=O)O)c1cccc(OCCO)c1 | -0.186 | 0.415 | -0.73 | -3.37 | -2.88 | -0.789 | 0.379 (inactive) | -0.451 | -0.507 | -0.611 (inactive) | -1.01 | -1.21 (inactive) | -0.821 (inactive) | -0.347 (inactive) | 1.09 (inactive) | 0.0742 (inactive) | -0.778 (inactive) | -0.689 (inactive) | -0.432 | -0.138
C=CC[C@]1(C(=O)NCC(O)CO)N=C(c2ccc(OCCCO)cc2)O[C@H]1c1ccccc1CN=[N+]=[N-] (stereo not given in full) | 0.444 | -0.0459 | 1.31 | -0.22 | -0.365 | 1.28 | -0.451 (inactive) | -0.427 | -0.825 | -0.389 (inactive) | -0.766 | -0.432 (inactive) | -1.51 (inactive) | -0.0887 (inactive) | 1.27 (inactive) | 0.244 (inactive) | -0.363 (inactive) | 0.196 (inactive) | -0.566 | -0.0136
[N-]=[N+]=NCc1ccccc1C[C@@]1(C(N)=O)N=C(c2ccc(OCCCO)cc2)O[C@@H]1c1ccccc1N=[N+]=[N-] | -0.908 | -0.278 | -0.705 | -3 | -3.1 | -1.07 | -0.71 (inactive) | -1.08 | -0.62 | -0.583 (inactive) | 0.304 | -1.35 (inactive) | -1.32 (inactive) | 0.474 (inactive) | 2.28 (inactive) | 0.0193 (inactive) | 0.207 (inactive) | -0.893 (inactive) | -0.644 | 0.0871
O=C1c2ccccc2[C@](Cc2ccccc2I)(C(=O)NCCN2CCOCC2)[C@H](c2ccc(CO)cc2)N1Cc1ccccc1C(F)(F)F | 0.368 | 0.469 | -0.103 | -1.98 | -2.7 | 1.5 | 0.0392 (inactive) | -0.876 | -0.601 | -0.577 (inactive) | -0.936 | -1.14 (inactive) | -0.269 (inactive) | -0.584 (inactive) | 0.0435 (inactive) | -0.538 (inactive) | 0.0398 (inactive) | -0.46 (inactive) | -0.606 | -0.0095
COCCOC(=O)N1C(=O)[C@@]2(c3cc(C#CCC(C(=O)OC)C(=O)OC)ccc31)[C@H](C(N)=O)[C@H]1C(=O)O[C@H](c3ccccc3)[C@H](c3ccccc3)N1[C@@H]2c1ccccc1OCCO | 1.3 | 1.27 | 0.645 | -2.97 | -3.48 | 0.142 | 1.83 (inactive) | -0.79 | -1.62 | -0.175 (inactive) | -0.0131 | -0.65 (inactive) | -1.99 (inactive) | -7.07 (inactive) | 3.05 (inactive) | -0.243 (inactive) | 0.664 (inactive) | 1.42 (inactive) | -5.51 | 0.231
C=CC[C@H](O)c1ccc(O)c(F)c1 | -0.402 | 0.329 | -0.821 | -0.229 | -0.426 | -0.737 | 0.083 (inactive) | -0.153 | 0.384 | -0.396 (inactive) | -0.632 | -2.36 (inactive) | -0.711 (inactive) | -0.0056 (inactive) | 0.131 (inactive) | -0.498 (inactive) | 0.117 (inactive) | 0.0282 (inactive) | -0.0926 | -0.0088
COc1ccc(NN2C(C(O)c3ccc(F)cc3)C=CC3C(=O)N(C4CCCCC4)C(=O)C32)cc1 (stereo not given) | -0.705 | -0.17 | -0.0716 | -1.05 | -1.08 | -0.496 | -1.23 (inactive) | -0.169 | -0.191 | 0.227 (inactive) | -0.598 | 0.0789 (inactive) | -0.209 (inactive) | -0.328 (inactive) | 1.68 (inactive) | 0.816 (inactive) | -0.385 (inactive) | -0.0595 (inactive) | -0.352 | -0.0726
COCCOC(=O)N1C(=O)[C@@]2(c3cc(C#CCC(C(=O)OC)C(=O)OC)ccc31)[C@H](C(=O)N1CCc3cc(OC)c(OC)cc3C1)[C@H]1C(=O)O[C@H](c3ccccc3)[C@H](c3ccccc3)N1[C@@H]2c1ccccc1OCCO | 0.184 | 0.964 | -0.717 | -2.22 | -0.619 | 0.543 | 1.14 (inactive) | -0.946 | -1.05 | 0.853 (inactive) | 1.11 | 1.48 (inactive) | 0.328 (inactive) | -1.23 (inactive) | 1.68 (inactive) | 1.3 (inactive) | 0.414 (inactive) | -0.186 (inactive) | 0.637 | -0.226
